# Data: PubChem BioAssay
# Active and inactive are the calls of the source. The rule behind the calls is not given here.
# Target: Pantothenate synthetase (Mycobacterium tuberculosis (strain ATCC 25618 / H37Rv)) (UniProt P9WIL5)
# Test: Recombinant Mtb pantothenate synthetase (PanC) inhibitors, coupled enzyme, confirmatory (AID 375);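 note: 0% = full reaction with vehicle and 100% = no enzyme background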
# Settings: coupled enzyme assay; at 10 µM, stronger effect = higher value
# Chain of Pantothenate synthetase (Mycobacterium tuberculosis (strain ATCC 25618 / H37Rv)) (P9WIL5 whole entry, looked up): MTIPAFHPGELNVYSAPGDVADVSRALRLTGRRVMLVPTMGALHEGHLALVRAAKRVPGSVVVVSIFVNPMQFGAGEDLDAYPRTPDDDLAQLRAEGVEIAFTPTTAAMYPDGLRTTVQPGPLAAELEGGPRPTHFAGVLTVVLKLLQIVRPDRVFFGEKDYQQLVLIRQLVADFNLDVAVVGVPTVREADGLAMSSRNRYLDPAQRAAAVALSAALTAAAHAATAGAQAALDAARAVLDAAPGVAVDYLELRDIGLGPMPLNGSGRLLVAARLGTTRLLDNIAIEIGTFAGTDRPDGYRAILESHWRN
row,SMILES,inhibition
1,COc1ccc(CN(CC(=O)NCC2CCCO2)C(=O)CCC(=O)Nc2cc(C)on2)cc1 (stereo not given),0% (inactive)
2,Cc1occc1-c1nnc(SCC(=O)N2CCOCC2)n1Cc1ccco1,6% (inactive)
3,C#CCSc1nc(-c2cccs2)ccc1C#N,0% (inactive)
4,Cc1cccc(-n2ncc3c(N)ncnc32)c1,3% (inactive)
5,CCOc1cc(C(=O)Nc2ccon2)cc(OCC)c1OCC,8% (inactive)
6,O=C(Nc1ccc2nc(-c3cccs3)[nH]c2c1)c1ccco1,0% (inactive)
7,OCCNc1nc2ccc(Cl)cc2[nH]1,0% (inactive)
8,Cc1nc(NC(=O)C23CCC(C)(C(=O)O2)C3(C)C)sc1C (stereo not given),0% (inactive)
9,COC(=O)c1ccc(COc2ccc(C3C4=C(CCCC4=O)Nc4onc(C)c43)cc2)cc1 (stereo not given),0% (inactive)
10,Cc1ccc2[nH]c3c(c2c1)CCc1cn[nH]c1-3,0% (inactive)
11,Oc1ccc(Cl)cc1-c1cc(-c2ccccc2)n[nH]1,0% (inactive)
12,O=C(Nc1ccccc1)C1=C(O)CC(c2ccoc2)CC1=Nc1ccccc1 (stereo not given),0% (inactive)
13,CC(C)Oc1ccc2c(=O)c(-c3ccccc3)coc2c1,4% (inactive)
14,COc1ccc(CC(=O)NCc2cccs2)cc1,3% (inactive)
15,O=C(c1ccc(Cl)c(Cl)c1)N1CCOCC1,5% (inactive)
16,CCN1CCN(c2c(Cl)cccc2NC(=O)c2ccc3c(c2)OCCO3)CC1,0% (inactive)
17,CCCSc1nc2c(c(=O)[nH]c(=O)n2C)n1CCc1ccccc1,5% (inactive)
18,Cc1c(C(=O)NC2CCCc3ccccc32)oc2ccc(S(=O)(=O)N3CCOCC3)cc12 (stereo not given),6% (inactive)
19,Fc1cccc2sc(N3CCOCC3)nc12,1% (inactive)
20,NC(=O)NC(=O)CSc1cccc(C(F)(F)F)c1,0% (inactive)

row,SMILES,inhibition
1,O=C(CC(Cc1ccccc1)C(=O)O)NCCc1ccc2c(c1)OCO2 (stereo not given),1% (inactive)
2,CCc1ccc(CCC(=O)Nc2ccc(C)c(C)c2)o1,4% (inactive)
3,COc1ccc(NS(=O)(=O)c2c(C)[nH]c(=O)[nH]c2=O)c(OC)c1,0% (inactive)
4,Cc1ccc(-n2ncc3c(=O)n(CC(=O)N4CCCc5ccccc54)cnc32)cc1C,4% (inactive)
5,CCOc1ccccc1N1CCN(c2nc3ccccc3nc2C(C#N)C(=O)OC)CC1 (stereo not given),5% (inactive)
6,COc1cccc(Cn2c(-c3nonc3N)nc3ccccc32)c1,0% (inactive)
7,COc1ccc(N(CC(=O)Nc2cc(C)ccc2C)S(=O)(=O)c2c(C)nn(C)c2C)cc1,0% (inactive)
8,CC1CCN(C(=O)CSc2nnc(-c3ccc(S(=O)(=O)N4CCOCC4)cc3)n2C)CC1,4% (inactive)
9,CCCCN(CCCC)CCCOC(=O)c1ccc(N)cc1,0% (inactive)
10,CC1CN(C(=O)c2cc3cc(Cl)cc(Cl)c3oc2=O)CC(C)O1 (stereo not given),0% (inactive)
11,CN(C)CCN1C(=O)c2oc3ccc(Cl)cc3c(=O)c2C1c1cccc(Br)c1 (stereo not given),0% (inactive)
12,COc1ccccc1-c1nnc2sc(-c3ccc(N(C)C)cc3)nn12,5% (inactive)
13,CCOc1ccc(CN2CCN(c3cc(C)nc4c5c(C)cc(C)nc5nn34)CC2)cc1,0% (inactive)
14,COc1ccc(-c2c(C(F)(F)F)oc3c(CN4CCN(C)CC4)c(O)ccc3c2=O)cc1,4% (inactive)
15,CSc1ccccc1N=CC1=C(O)CC(C)(C)CC1=O,0% (inactive)
16,COc1ccc(C(=O)Nc2cccc(-c3nc4ncccc4o3)c2C)cc1OC,2% (inactive)
17,Cc1oc(-c2ccccc2F)nc1CS(=O)(=O)CC(=O)NCCCN1CCc2ccccc2C1,0% (inactive)
18,CCOc1cc(C)c(Cl)cc1S(=O)(=O)N(C)C,5% (inactive)
19,O=C(O)CCC(=O)c1c[nH]c2ccccc12,3% (inactive)
20,CC(C(=O)NCCCN1CCOCC1)n1cccc1C(=O)c1ccccc1 (stereo not given),0% (inactive)
